Results published in PubChem BioAssay (NCATS).
Records with an inconclusive call do not appear. The source made the active and inactive calls. Unless noted, calls follow the shape of the dose curve; as a rule, active = well fitted curve in the direction sought with a large enough effect; inconclusive = small, poorly fitted or top-dose-only effect, or another doubt; inactive = no such curve, though single readings can be large; an effect the other way counts as inactive or inconclusive.

Key:
[1] = target: Glucagon-like peptide 1 receptor (Homo sapiens) (UniProt P43220); assay: qHTS of GLP-1 Receptor Agonists: LOPAC Validation (AID 624148);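 also: higher luminescence signal means agonism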
In short: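 HEK293 cells stably co-expressing a cAMP-responsive luciferase reporter and a hypersensitive GLP-1R were plated 12 h at 37 °C and exposed to compounds for 4-6 hr at 37 °C, 5% CO2. Luminescence was read 12 min after adding detection reagent.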

[2] = qHTS of Nrf2 Activators: LOPAC Validation (AID 624149)
In short: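 Luciferase signal from ARE activation, read with Steady-Glo after 30 min at room temperature. Compounds were pin-transferred onto AREc32_Fluc cells (1000/well, OPTI-MEM/5% FBS, seeded overnight) and left 24 hr at 37 deg C.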

[3] = HTS Assay for Allosteric Antagonists of the Human D2 Dopamine Receptor: Hit Validation in HTRF (AID 624455);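 also: stable D1 dopamine receptor cell line scored for blocking the D1 response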
In short: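 Inhibition of the D1-mediated response was measured by HTRF. Cells used were a line stably expressing the D1 dopamine receptor.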

[4] = qHTS of Trypanosoma Brucei Inhibitors: LOPAC Validation (AID 624147)
In short: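 TbPYK + substrate in 50 mM TEA pH 7.2, 100 mM KCl, 10 mM MgCl2, 0.05% BSA, 0.01% Tween-20; cpd pinned; ADP 130 uM final; 45 min RT; Kinase-Glo Plus 10 min; luminescence endpoint.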

[5] = Cytotoxicity counterscreen for NFkB agonists and antagonists (AID 624476);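 also: cells exposed to compound for 48 hours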; also: potency is read from the fitted curve at half-maximal effect
[6] = qHTS Assay for Identification of Small Molecule Antagonists for NFkB Signaling Pathway. (AID 624479; calls by dose curve;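 also: pathway stimulated with TNF alpha; potency is read from the fitted curve at half-maximal effect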)
[7] = Cell Proliferation Assay against the HBL1 Cell Line (AID 651646); settings: HBL1 DLBCL cells; at 46.1 µM (top of the series) unless noted;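 also: cells exposed to compound for 48 h before reading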
In short: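 After a 48 h incubation of 500 HBL1 cells/well in phenol red-free RPMI plus 5% FBS, relative luciferase units from CellTiter-Glo gave percent activity against DMSO and 9.2 uM bortezomib (final) controls.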

Glucagon-like peptide 1 receptor (Homo sapiens), sequence (P43220 whole entry, looked up): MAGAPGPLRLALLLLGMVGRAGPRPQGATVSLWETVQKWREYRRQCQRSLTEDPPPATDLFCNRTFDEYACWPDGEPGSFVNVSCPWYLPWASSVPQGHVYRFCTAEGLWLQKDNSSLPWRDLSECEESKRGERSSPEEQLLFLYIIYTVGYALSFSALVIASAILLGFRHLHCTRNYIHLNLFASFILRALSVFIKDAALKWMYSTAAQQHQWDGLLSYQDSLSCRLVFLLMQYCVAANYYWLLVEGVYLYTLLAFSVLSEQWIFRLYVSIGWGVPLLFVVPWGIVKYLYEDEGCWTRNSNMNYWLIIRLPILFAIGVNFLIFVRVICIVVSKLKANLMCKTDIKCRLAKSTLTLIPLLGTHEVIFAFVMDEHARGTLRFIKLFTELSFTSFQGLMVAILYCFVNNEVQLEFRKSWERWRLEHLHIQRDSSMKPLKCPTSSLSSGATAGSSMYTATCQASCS

CC(C)OC(=O)C(C)(C)Oc1ccc(C(=O)c2ccc(Cl)cc2)cc1
inactive: outcome [1] | outcome [2] | outcome [3]

CC(=O)CCCCn1c(=O)c2c(ncn2C)n(C)c1=O
inactive: outcome [4] | outcome [1] | outcome [2]

CCCNC(=O)NS(=O)(=O)c1ccc(Cl)cc1
inactive: outcome [4] | outcome [1] | outcome [2] | outcome [3]

O=C1NC(=O)C(c2ccccc2)(c2ccccc2)N1
inactive: outcome [4] | outcome [1] | outcome [2] | outcome [3]

CN(C)CCC(c1ccccc1)c1ccccn1 (stereo not drawn)
inactive: outcome [4] | outcome [2] | outcome [3]

COc1cccc(-c2cc(=O)c3ccccc3o2)c1N
inactive: outcome [4] | outcome [1] | outcome [2] | outcome [3]

NC(N)=Nc1nc(CSCC/C(N)=N/S(N)(=O)=O)cs1
inactive: outcome [4] | outcome [1] | outcome [2] | outcome [3]

CCN(CC)CCNC(=O)c1ccc(N)cc1
inactive: outcome [4] | outcome [2] | outcome [3]

C[N+](C)(C)CC(=O)O
inactive: outcome [1] | outcome [2] | outcome [3]

NCCS
inactive: outcome [4] | outcome [1] | outcome [2] | outcome [3]

CCN1CCC[C@H]1CNC(=O)c1cc(S(N)(=O)=O)ccc1OC
inactive: outcome [4] | outcome [1] | outcome [2] | outcome [3]

COc1ccc(Cc2nccc3cc(OC)c(OC)cc23)cc1OC
inactive: outcome [4] | outcome [2] | outcome [3]

CC(C)NCC(O)COc1cccc2[nH]ccc12 (stereo not drawn)
inactive: outcome [4] | outcome [1] | outcome [3]

CCN(CC)C(=O)c1ccc(O)c(OC)c1
inactive: outcome [4] | outcome [1] | outcome [2] | outcome [3]

O=C1NCC2(CCN(CCc3ccccc3)CC2)O1
inactive: outcome [4] | outcome [1] | outcome [2] | outcome [3]

CC(C)(C)c1ccc(C(O)CCCN2CCC(C(O)(c3ccccc3)c3ccccc3)CC2)cc1 (stereo not drawn)
inactive: outcome [4] | outcome [1] | outcome [3]

CN(C)Cc1ccc(-c2nc3cccc4c3n2CCNC4=O)cc1
inactive: Potency [5]
60.9%: viability, percent of control [7]
active: Potency [6] 23.7 µM

O=c1c(-c2ccc(O)cc2)coc2cc(O)ccc12
inactive: outcome [4] | outcome [1] | outcome [2] | outcome [3]

COC(=O)[C@@H]1[C@H]2C[C@H]3c4[nH]c5ccccc5c4CCN3C[C@@H]2CC[C@@H]1O
inactive: outcome [4] | outcome [1] | outcome [2] | outcome [3]

O=C(O)CCc1nc(-c2ccccc2)c(-c2ccccc2)o1
inactive: outcome [4] | outcome [1] | outcome [3]

COc1ccccc1N1CCN(CCCNc2cc(=O)n(C)c(=O)n2C)CC1
inactive: outcome [4] | outcome [1] | outcome [2] | outcome [3]

CC(=O)Nc1ccc([C@H](C)C(=O)Nc2ncc(C(C)C)s2)cc1
33.5%: viability, percent of control [7]
active: Potency [5] 0.935 µM | Potency [6] 0.335 µM

Cc1cccc(C)c1OCC(C)N (stereo not drawn)
inactive: outcome [4] | outcome [1] | outcome [2] | outcome [3]

Clc1ccc(C(c2ccc(Cl)cc2)n2cc[n+](CC(OCc3ccc(Cl)cc3Cl)c3ccc(Cl)cc3Cl)c2)cc1 (stereo not drawn)
inactive: outcome [4] | outcome [1] | outcome [2] | outcome [3]

CCn1cc(C(=O)O)c(=O)c2ccc(C)nc21
inactive: outcome [4] | outcome [1] | outcome [3]

CC(=O)O[C@]1(C(C)=O)CC[C@H]2[C@@H]3C=C(Cl)C4=CC(=O)[C@@H]5C[C@@H]5[C@]4(C)[C@H]3CC[C@@]21C
inactive: outcome [4] | outcome [1] | outcome [2] | outcome [3]

CCCCCN(C)CCC(O)(P(=O)(O)O)P(=O)(O)O
inactive: outcome [4] | outcome [1] | outcome [2] | outcome [3]

Clc1ccc(Cn2c(CN3CCCC3)nc3ccccc32)cc1
inactive: outcome [4] | outcome [1] | outcome [2] | outcome [3]

CC/C(=C(\c1ccccc1)c1ccc(OCCN(C)C)cc1)c1ccccc1
inactive: outcome [4] | outcome [1] | outcome [2] | outcome [3]

CC(=O)c1ccc(S(=O)(=O)NC(=O)NC2CCCCC2)cc1
inactive: outcome [4] | outcome [1] | outcome [2] | outcome [3]

CO[C@@H](C(=O)N1Cc2[nH]nc(NC(=O)c3ccc(N4CCN(C)CC4)cc3)c2C1)c1ccccc1
inactive: Potency [5]

CC1=C(/C=C/C(C)=C/C=C/C(C)=C/C(=O)Nc2ccc(O)cc2)C(C)(C)CCC1
0.102%: viability, percent of control [7]
inactive: outcome [4] | outcome [1] | outcome [2] | outcome [3]
active: Potency [5] 20.9 µM | Potency [6] 21.1 µM

CCN(CC)CCOC(=O)c1ccc(N)cc1
inactive: outcome [4] | outcome [1] | outcome [2] | outcome [3]

C[N+](C)(C)CCCCCC[N+](C)(C)C
inactive: outcome [4] | outcome [1] | outcome [2] | outcome [3]

CCCCC1C(=O)N(c2ccccc2)N(c2ccccc2)C1=O
inactive: outcome [4] | outcome [1] | outcome [2] | outcome [3]
